From PubChem
Mtb bLac sens – beta-lactam sensitization of Mtb H37Rv, H37Rv; inhibition, % at 25 µM; AID 434955, 2010; M. tuberculosis H37Rv growth with meropenem, percent inhibition; 330,000 tested, 0.27% active; call rule not given here;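 further: growth measured after seven days incubation then overnight dye step; 0% = bacteria only wells and 100% = bacteria with antibiotic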
PfHsp40 rescue – rescue of yeast from PfHsp40 toxicity, primary screen, S. cerevisiae, ATP luminescence; S. cerevisiae expressing PfHsp40, growth rescue; growth rescue, % at 12.5 µM; 340,000 tested, 0.68% active; AID 504582, 2011; in the data active means growth rescue above about 28%, passing the limit was not always enough; inconclusive means no clear call, values can overlap the other calls;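 further: yeast W303a lacking pdr1 and pdr3 grown in galactose medium; growth measured after three days at 30 °C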
Vc quorum ag – inducers of Vibrio cholerae quorum light production without autoinducers, primary screen, BH1578 luxS cqsA deficient, single point; activation, % at 18.7 µM; AID 588436, 2011; 350,000 tested, 0.16% active; V. cholerae BH1578 lux reporter, luminescence, 6 h; in the data active means activation mostly above about 9.7%, no sharp cut-off; inconclusive means no clear call, values can overlap the other calls; inactive means mostly below about 3.7%
Sa RN4220 lethal – growth inhibition of S. aureus RN4220, primary screen, OD600; 16 h; inhibition, % (test concentration not listed); 330,000 tested, 0.33% active; AID 1259311, 2017; in the data active means inhibition above about 85%;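 further: plate controls were untreated cells for no effect and reference antibiotic for full effect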
Sa ugtP lethal – growth inhibition of ugtP-null S. aureus, primary screen, RN4220 ugtP deletion, OD600 | 330,000 tested, 0.54% active | 16 h | growth inhibition, % (test concentration not listed); in the data active means growth inhibition above about 68%;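 further: plate controls were untreated wells for no effect and antibiotic for full effect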
Numbers without * were called inactive; i = inactive; ? = inconclusive; / = not tested or not shown. The list is not random: actives were taken first. Their share in the collection is about 1.2%.

SMILES	Mtb bLac sens	PfHsp40 rescue	Vc quorum ag	Sa RN4220 lethal	Sa ugtP lethal
O=C(/C=C/c1c(F)cccc1Cl)c1ccc(O)cc1	30	37*	0	11	19
CCOc1ccc(/C=C2\SC(=S)NC2=O)cc1OC	28	-1	0	79	88*
CCc1ccccc1N(C(=O)c1cccs1)C1C=CS(=O)(=O)C1 (stereo unspecified)	-1	34*	-1	5	5
O=C(CC1SC(=O)NC1=O)Nc1ccc(Cl)cc1 (stereo unspecified)	-6	3	4	7	-1
CCn1c(SCC(=O)Nc2ccccc2)nnc1-c1cccs1	-5	0	0	4	-1
CC=CC(=O)Nc1cccc(C2=NOC3(C2)CC(C(N)=O)N(C(=O)c2cc([N+](=O)[O-])cc([N+](=O)[O-])c2)C3)c1 (stereo unspecified)	/	/	/	1	1
Cc1ccc(-c2nn(-c3ccccc3)cc2CO)cc1	-1	3	i	-2	-6
CC(C)(C)CC(=O)NC(=S)Nc1ccccc1C(F)(F)F	2	6	0	5	93*
O=C(Nc1nnc(-c2ccc3c(c2)OCCO3)o1)c1ccc(Cc2ccccc2)cc1	73	0	0	99*	100*
CC(c1ccon1)N(C)Cc1cn(C)nc1-c1cccc(Cl)c1 (stereo unspecified)	-18	79*	i	3	4
COC(=O)c1cc(Br)ccc1-c1ccc(C=Nn2nnnc2N)o1	/	/	/	5	6
CCCCOc1ccc(CSCCN=C(N)N)cc1	/	0	0	21	100*
Cc1ccc(S(=O)(=O)N2C(c3cccc(Cl)c3)CC=C(C(=O)O)C2c2cccc(Cl)c2)cc1 (stereo unspecified)	/	/	/	32	59
CCOC(=O)CC1=NN(c2ccccc2)C(=O)C1=Cc1ccc(OC)cc1OC	/	/	/	9	0
Clc1ccc2c(NN=Cc3cccc(Br)c3)ccnc2c1	/	/	/	101*	101*
CCOC1OC(C(=O)N2CCCCCCC2)=CC(C)C1CCCO (stereo unspecified)	/	/	/	5	2
C#CCOCCOCCOCCNc1nc(N2CCN(C(=O)C(CCCCN)n3cc(C(N)C(C)CC)nn3)CC2)nc(N2CCN(C(=O)C(CCCN=C(N)N)n3cc(C(N)C(C)CC)nn3)CC2)n1 (stereo unspecified)	/	/	/	10	-3
Cc1ccccc1C(=O)NC(=S)Nc1sc2c(c1C#N)CCCC2	1	71*	i	3	12
COCCCN1C(=O)C(=O)C(=C(O)c2ccc(OC(C)C)cc2)C1c1cccnc1 (stereo unspecified)	/	/	/	6	3
COc1ccccc1NC(=O)CN1CCN(CC(=O)Nc2ccc(Cl)c(C(F)(F)F)c2)CC1	/	1	i	-15	-26
CNC[C@@H](CC1CCCCC1)NC[C@H](CC(C)C)NCCc1cccc(C(F)(F)F)c1	98	-1	i	/	/
C=CSc1sc(Cl)c(N2CCOCC2)c1[N+](=O)[O-]	8	/	0	6	12
Cc1cc(OCCn2cc(/C(N)=N/O)c3ccccc32)ccc1Cl	0	1	-6	11	93*
CC(C)(C)n1nc(-c2ccc(Cl)cc2)c2c(N)ncnc21	90	311*	3	-2	4
CCOc1ccc(S(=O)(=O)n2cc(F)c(=O)[nH]c2=O)cc1	20	144*	0	18	29
SMILES	Mtb bLac sens	PfHsp40 rescue	Vc quorum ag	Sa RN4220 lethal	Sa ugtP lethal
COc1ccc(-c2ccc3n2Cc2cnnn2-c2ccccc2-3)cc1	/	137*	-1	/	/
Cc1[nH]nc(SCC(=O)N2CCCCCC2)c1[N+](=O)[O-]	-2	49*	-1	0	4
O=C(CSc1nnc(-c2ccccc2O)n1Cc1ccccc1)NNC(=O)c1ccccc1O	1	305*	i	8	-13
Cc1cc(N2CCCCC2)n2ncc(-c3ccc(Cl)cc3)c2n1	91	-1	0	-1	85*
CN1C(=O)N(C)C2(c3ccccc3)Nn3c(sc(=Cc4ccccc4F)c3=O)=NC12c1ccccc1 (stereo unspecified)	/	/	/	0	5
O=C(Nc1ccccc1)C1=CC(c2ccc(Br)cc2)CC(OCCCCO)O1 (stereo unspecified)	/	/	/	4	9
CCCc1ccc(Oc2cc(C)nc(N3CCOCC3)n2)cc1	3	2	-7	4	40
Cc1c(Cl)cccc1-c1ccc(/C=N/n2cnnc2)o1	54	-1	27*	/	/
COc1cccc(-c2nnc(NC(=O)c3ccc(Cl)s3)o2)c1	95	1	0	100*	100*
O=[N+]([O-])c1cccc(-c2ccc(C=NNC(=S)Nc3ccccc3)o2)c1	/	/	/	24	-14
CCc1cc2c(nc1CC)CCN(CCC(C)=NOC(C)c1cc(-c3c(C)cc(C)cc3C)no1)C2 (stereo unspecified)	/	/	/	1	-4
CCNC(=S)Nc1ccc(C)c(S(=O)(=O)Nc2ccccc2OC)c1	-3	106*	i	1	6
Cc1ccc(-c2nc3ccc([N+](=O)[O-])cc3[nH]2)cc1	9	111*	-1	-1	-9
Nc1cc2nc3ccccc3oc-2cc1=O	-9	376*	-1	38	31
CCCCOC(=O)c1ccc(NC(=S)N2CCN(c3ncc4c(=O)c(C(=O)O)cn(CC)c4n3)CC2)cc1	78	0	1	101*	100*
OCC1OC(n2cnc3c(Nc4ccccc4)ncnc32)C(O)C1O (stereo unspecified)	/	/	/	4	-5
C=C(C)C1Cc2c(C)nn(-c3nc(C)cc(C)n3)c2C1 (stereo unspecified)	99	113*	-6	-19	-3
O=C(c1cc(-c2ccncc2)nc2ccccc12)N1CCN(S(=O)(=O)C=Cc2ccccc2)CC1	/	/	/	2	-13
CCN1C(=NCC2CC2)NC(c2ccccc2)C(C(=O)OC)=C1C (stereo unspecified)	/	/	/	5	2
COc1ccc(C(=O)NN=Cc2ccc3cccc(O)c3n2)cc1	/	/	/	-2	-13
CCOC(=O)N1CCN(S(=O)(=O)c2ccc(C(=O)NNc3nc4c(C)cccc4s3)cc2)CC1	6	130*	-1	1	4
COc1ccc(/C=C/C(=O)c2c(O)ccc3c(C)cc(=O)oc23)cc1	75	-1	1	5	89*
CNC(=O)CSc1nnc(-c2ccncc2)n1Cc1ccccc1	13	0	16	4	4
CCC(=NNC(=O)CNC(=O)/C=C/c1ccco1)c1ccccc1	/	/	/	-7	-9
O=C(NN=Cc1cccc(F)c1)c1csc2c1CCCC2	/	/	/	2	5
CC(=O)O/C(=C1\CC2C3CC=C4CC(OC(C)=O)CCC4(C)C3CCC2(C)C1=O)C(F)(F)F (stereo unspecified)	/	9	/	100*	100*
c1ccc(CNc2nc(NCc3ccccc3)c3ccccc3n2)cc1	94	-1	1	92*	101*
O=C(O)c1cc(NN=Cc2ccc(N3CCOCC3)cc2)ccc1Cl	/	/	/	3	-1
COc1ccc([N+](=O)[O-])c(S(=O)(=O)c2ccc(Cl)cc2)n1	21	50*	i	100*	100*
Cc1ccc2nc(/C(C#N)=C\c3ccc(N4CCOCC4)o3)[nH]c2c1	4	0	i	3	6
